What was measured:
Details in all cases: concentration: 1 μM, replicates: in singlicate; n = 1
[1] = system: T1, HASPIN
T1 construct: gene GSG2

[2] = system: HCK
[3] = system: HIPK1
[4] = system: HIPK2
[5] = system: HIPK3
[6] = system: HIPK4
[7] = system: HPK1
[8] = system: HUNK
[9] = system: ICK
[10] = system: IGF1R
[11] = system: T2, IKK-alpha
T2 construct: gene CHUK

[12] = system: T3, IKK-beta
T3 construct: gene IKBKB

[13] = system: T4, IKK-epsilon
T4 construct: gene IKBKE

[14] = system: INSRR
[15] = system: INSR
[16] = system: IRAK1
[17] = system: IRAK3
[18] = system: IRAK4
[19] = system: ITK
[20] = system: JAK1(JH1domain-catalytic)
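Also: KINOMEscan kinase panel screen.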

Structure (SMILES) | %Inh [1] | %Inh [2] | %Inh [3] | %Inh [4] | %Inh [5] | %Inh [6] | %Inh [7] | %Inh [8] | %Inh [9] | %Inh [10] | %Inh [11] | %Inh [12] | %Inh [13] | %Inh [14] | %Inh [15] | %Inh [16] | %Inh [17] | %Inh [18] | %Inh [19] | %Inh [20]
COc1cc(Nc2nccc(N3CCC(NC(=O)c4cc5ccccc5s4)C3)n2)cc(OC)c1OC (stereo not drawn) [GSK1379760] | 19% | 0% | 9% | 0% | 0% | 9% | 90% | 0% | 0% | 13% | 0% | 0% | 6% | 4% | 5% | 18% | 85% | 4% | 5% | 8%
Cl.c1ccc(-c2ccc3c(Nc4ccc5[nH]ccc5c4)ccnc3c2)nc1 [GW440138] | 23% | 19% | 0% | 0% | 0% | 0% | 10% | 0% | 0% | 40% | 17% | 8% | 19% | 0% | 0% | 28% | 0% | 3% | 0% | 12%
Cc1cccc(NC(=O)Nc2ccc(Oc3ncnc4ccn(C)c34)cc2)c1 | 0% | 25% | 24% | 0% | 0% | 52% | 31% | 4% | 0% | 0% | 27% | 8% | 0% | 0% | 0% | 0% | 0% | 0% | 0% | 0%
Cl.Cl.NCC(NC(=O)c1cc(-c2ccccc2)c(-c2ccnc3[nH]ccc23)s1)c1ccccc1 (stereo not drawn) [GSK1321561] | 90.3% | 0% | 18% | 28% | 47% | 50% | 68% | 11% | 3% | 0% | 1% | 3% | 0% | 0% | 12% | 40% | 15% | 0% | 11% | 29%
O=C(Nc1n[nH]c2nc(-c3ccc(O)cc3)ccc12)C1CC1 [SB-710363] | 36% | 35% | 94.4% | 91.8% | 90.5% | 21% | 17% | 0% | 98.5% | 0% | 0% | 0% | 7% | 0% | 0% | 0% | 0% | 0% | 0% | 6%
Cc1occc1-c1ncc(OC[C@@H](N)Cc2c[nH]c3ccccc23)cc1-c1ccc2[nH]nc(C)c2c1.O=C(O)C(F)(F)F [GSK682037] | 65% | 0% | 0% | 0% | 7% | 35% | 90% | 79% | 0% | 7% | 0% | 0% | 0% | 9% | 9% | 0% | 0% | 0% | 12% | 0%
COc1cc(Nc2nccc(N3CCC(NC(=O)Nc4cccc(C(C)=O)c4)C3)n2)cc(OC)c1OC (stereo not drawn) [GSK1379753] | 0% | 0% | 0% | 0% | 3% | 0% | 55% | 0% | 11% | 0% | 0% | 10% | 20% | 0% | 1% | 77% | 86% | 40% | 34% | 0%
CSc1cccc2c(-c3ccncn3)c(-c3ccc(F)cc3)nn12 [GW514786] | 17% | 0% | 9% | 0% | 10% | 32% | 21% | 8% | 0% | 19% | 0% | 0% | 5% | 3% | 10% | 10% | 24% | 0% | 10% | 1%
FC(F)(F)c1ccc(/C=C/c2cncnc2Nc2ccc3[nH]c(Cc4ccccc4)nc3c2)cc1 [GW709199] | 12% | 14% | 21% | 0% | 0% | 13% | 12% | 55% | 0% | 0% | 0% | 0% | 0% | 0% | 0% | 2% | 3% | 0% | 6% | 10%
Cn1cc(-c2ccc3c(c2)CCN3C(=O)Cc2cccc(Cl)c2)c2c(N)ncnc21 [GSK2606590] | 2% | 0% | 13% | 0% | 13% | 0% | 47% | 4% | 0% | 0% | 22% | 57% | 78% | 16% | 9% | 0% | 22% | 0% | 19% | 18%
CN1CCN(CCCNc2nccc(-c3c(-c4ccc(F)cc4)nn4cc(C(F)(F)F)ccc34)n2)CC1 [GW621581] | 0% | 14% | 0% | 2% | 0% | 0% | 30% | 0% | 0% | 0% | 35% | 23% | 0% | 0% | 0% | 0% | 0% | 7% | 0% | 0%
O=C(O)C(F)(F)F.O=C(O)C(F)(F)F.O=c1[nH]ccc2nc(N[C@@H]3CCCNC3)nc(Nc3ccc(S(=O)(=O)N4CCOCC4)cc3)c12 [GSK2177277] | 81% | 92.6% | 83% | 92.9% | 97.2% | 54% | 98.2% | 0% | 88% | 90.8% | 100% | 98.1% | 75% | 99.2% | 97.6% | 99.6% | 22% | 83% | 86% | 99%
CN(C)Cc1ccc(-c2ccc3c(Nc4ccc(Oc5ccccn5)cc4)ccnc3c2)o1 [GW567148] | 26% | 93.8% | 0% | 0% | 1% | 0% | 0% | 0% | 0% | 0% | 27% | 7% | 27% | 0% | 6% | 21% | 22% | 0% | 15% | 0%
Cc1ccc(S(=O)(=O)Nc2ccc(Nc3nccc(Nc4cccc5[nH]ncc45)n3)cc2)cc1 [GSK581271] | 0% | 0% | 0% | 0% | 1% | 0% | 23% | 2% | 0% | 10% | 10% | 3% | 0% | 0% | 0% | 29% | 62% | 43% | 29% | 44%
O=C(NC1CCN(c2ccnc(Nc3ccc(F)cc3)n2)C1)c1cc2ccccc2s1 (stereo not drawn) [GSK1379716] | 12% | 0% | 0% | 0% | 8% | 0% | 54% | 10% | 0% | 13% | 21% | 0% | 15% | 0% | 70% | 32% | 11% | 17% | 21% | 29%
Clc1ccc(-c2nn3ncccc3c2-c2ccnc(Nc3ccc4c(c3)OCCO4)n2)cc1 [GW829116] | 0% | 54% | 14% | 0% | 0% | 0% | 0% | 50% | 0% | 0% | 0% | 0% | 17% | 0% | 0% | 0% | 0% | 0% | 0% | 0%
O=C(Nc1ccccc1F)NC1CCN(c2ccnc(Nc3ccc(F)cc3)n2)CC1 [GSK1379800] | 9% | 0% | 0% | 0% | 16% | 0% | 34% | 6% | 3% | 10% | 0% | 0% | 22% | 0% | 0% | 24% | 21% | 5% | 0% | 20%
Cl.NC(=O)c1cccc(Nc2nccc(Nc3ccc(Oc4c(Cl)cccc4Cl)c(Cl)c3)n2)c1 [GW659009] | 0% | 77% | 0% | 11% | 2% | 4% | 0% | 0% | 0% | 0% | 0% | 0% | 0% | 0% | 0% | 0% | 90% | 0% | 98.7% | 9%

— publication PMC5540273 (PLoS ONE, 2017)
